Measured values as given in PubChem BioAssay (NCATS).
Results filed as inconclusive are left out. Activity calls are given as the source filed them. Unless noted, the call rests on the fitted dose curve; in most records, active means well fitted curve in either direction with a large enough effect (not every such curve was filed as active); inconclusive means small, poorly fitted or top-dose-only effect, or another doubt; inactive means flat fitted curve, though single readings scatter.

Experiments:
[1] = system: HIV-1 nucleocapsid protein NCp7 (binding to TG oligonucleotide); assay: HIV Nucleocapsid (AID 346; call rule not given here;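 further: potency means the concentration at half of the fitted maximal effect; potency is for inhibitors that block NC binding and lower polarization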); details: HIV-1 NC / fluorescein-TGTGTGTG probe, fluorescence polarization
How it was run: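 Reagents dispensed (10 nM TG4xF, 100 nM HIV-1 NC), plates spun, compounds pin-transferred, then incubated 1 hr at room temperature before FP imaging. Buffer: Hepes pH 7.5, 250mM NaCl, 1uM ZnCl2, 100 uM TCEP, 5 mM 2-mercaptoethanol.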

[2] = molecular target: Cytochrome P450 3A4 (Homo sapiens) (UniProt P08684); assay: qHTS Assay for Inhibitors and Substrates of Cytochrome P450 3A4 (AID 884; active means well fitted inhibition curve with a large enough effect; further: potency means the concentration at half of the fitted maximal effect; nearly all actives have a fitted effect of over 50% in size); details: recombinant CYP3A4, Luciferin-PPXE luminescence; series mostly up to 57.1 µM
How it was run: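 20 nM human CYP3A4 with 25 uM Luciferin-PPXE (at KM) in 200 mM KPO4, preincubated 10 min with compound; NADPH regeneration started a 60 min RT reaction. Luciferin detected by luminescence, normalized to 57 uM ketoconazole as full inhibition.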

[3] = molecular target: Lysosomal acid glucosylceramidase (Homo sapiens) (UniProt P04062); assay: Glucocerebrosidase-p2 (AID 348; in the data active means potency below about 10 µM; further: potency means the concentration at half of the fitted maximal effect); details: purified GBA, blue fluorogenic substrate, 40 min
How it was run: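 Compounds titrated from 0.6 nM upwards against 0.2 nM enzyme in pH 5.9 citric acid/KH2PO4, taurocholate, tween-20; blue fluorogenic substrate 80 uM, 40 min room temperature, stopped and read Ex 365/Em 440 for AC50.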

[4] = AP1 Signaling Pathway (AID 357); details: ME-180 AP-1-bla reporter, EGF-induced, beta-lactamase ratio, 5 h; at 7.69 µM (top of the series) unless noted;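 further: ME-180 reporter cells stimulated with EGF at its EC50 level; on the % scale 0 is the no-effect control and ±100 the full control effect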
How it was run: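 AP-1-bla ME-180 cells, Opti-MEM + 0.5% dialyzed FBS, plated overnight 37 °C. Cpd titration + EC50 EGF, 5 h 37 °C. CCF4 2.5 h RT; ex 405, em 460/530 ratio → %activity, AC50.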

[5] = molecular target: Cytochrome P450 1A2 (Homo sapiens) (UniProt P05177); assay: p450-cyp1a2 (AID 410; calls by dose curve; further: potency means the concentration at half of the fitted maximal effect;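 on activity change, negative = inhibition: -100% = full effect of reference inhibitor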); details: recombinant CYP1A2, luciferin-ME demethylation, luminescence; series mostly up to 11.4 µM
How it was run: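 Human CYP1A2 (20nM) demethylated Luciferin-ME at its Km (100uM) in 100mM KPO4. After 10 min compound preincubation, NADPH regeneration ran the reaction 60 min at room temperature. Luciferin was read by luminescence, normalized to 57 uM furafylline.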

[6] = NFAT Signaling Pathway (AID 444); details: Jurkat NFAT-bla M1, carbachol, beta-lactamase ratio, 5 h; at 7.69 µM (top of the series) unless noted;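 further: carbachol stimulus at about its EC50 of 1 µM final; on the % scale 0 is the no-effect control and ±100 the full control effect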
How it was run: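 Jurkat cells with NFAT-driven β-lactamase reporter and co-expressed M1 receptor, stimulated with carbachol (final 1 uM, ~EC50), compound titration, 5 h at 37 °C. CCF4 loaded 1 h at RT; 460/530 nm ratio gave %activity and AC50.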

[7] = Stat Signaling Pathway (AID 446); details: ME-180 SIE beta-lactamase reporter, IL-6 stimulated, 5 h; at 7.69 µM (top of the series) unless noted;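 further: ME-180 cervical cancer cells given 40 pM IL-6 alongside compound; SIE-controlled beta-lactamase reporter measured as 460/530 nm FRET emission ratio; on the % scale 0 is the no-effect control and ±100 the full control effect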
How it was run: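 ME-180 cells carrying a SIE-driven beta-lactamase reporter are stimulated with 40 pM IL-6 for 5 h at 37C in the presence of compound. The 460/530 nm FRET substrate ratio is read after 2.5 h at RT. Data are normalised to 300 pM IL-6 and to 125 nM JAK inhibitor controls.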

[8] = molecular target: Glucocorticoid receptor (Homo sapiens) (UniProt P04150); assay: GR-GFP Redistribution (AID 450;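 active means compounds whose dose series gives a full or clear partial fitted curve of increased nuclear translocation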; further: potency means the concentration at half of the fitted maximal effect); details: U2OS GR-GFP nuclear translocation, laser cytometry, 2 h
[9] = molecular target: Glucocorticoid receptor (Homo sapiens) (UniProt P04150); assay: GR-EFC Redistribution (AID 451; calls by dose curve; further: potency means the concentration at half of the fitted maximal effect); details: CHO-K1 GR-EFC translocation, beta-gal luminescence, 2 h
How it was run: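 CHO-K1 cells expressing nuclear EA and GR-ED fragments of b-gal; compounds titrated up to 46 uM final, 2 h at 37 C. GR nuclear translocation read as complemented b-gal luminescence after 1 h RT detection.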

[10] = molecular target: Mitogen-activated protein kinase 10 (Mus musculus) (UniProt Q61831); assay: JNK3 AlphaScreen Assay (AID 530); details: JNK3 lysate, c-Jun phosphorylation; series mostly up to 57.1 µM;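 further: kinase came from lysate of stimulated human HepG2 cells; signal reports phosphorylation of biotinylated GST-cJun 1-79 at Ser73 with 10 µM ATP; on the % scale 0 is the no-effect control and ±100 the full control effect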
How it was run: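 qHTS format: compounds tested as titrations against IL-1beta/TNF-alpha-activated HepG2 lysate JNK3 with biotin-GST-cJun substrate and 10 uM ATP at room temperature. Loss of anti-phospho-cJun AlphaScreen signal indicates inhibition.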

[11] = molecular target: 3',5'-cyclic-AMP phosphodiesterase 4B (Homo sapiens) (UniProt Q07343); assay: qHTS Assay for Inhibitors of PDE-IV (AID 607; active means well fitted activation curve with a large enough effect in the main read-out, with a control signal flat, not every such curve was filed as active; further: % of control where 0% means no effect); details: HEK293 ACTOne CNG channel cells, membrane potential fluorescence; series mostly up to 22.9 µM
How it was run: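 HEK293 ACTOne cells with CNG channel (1000/well), endogenous PDE4; membrane potential dye, compounds up to 22.9 uM final. Fluorescence Ex 535/Em 590; RO 20-1724 (100 uM final) as reference.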

Cytochrome P450 1A2 (Homo sapiens), sequence (P05177 whole entry, looked up): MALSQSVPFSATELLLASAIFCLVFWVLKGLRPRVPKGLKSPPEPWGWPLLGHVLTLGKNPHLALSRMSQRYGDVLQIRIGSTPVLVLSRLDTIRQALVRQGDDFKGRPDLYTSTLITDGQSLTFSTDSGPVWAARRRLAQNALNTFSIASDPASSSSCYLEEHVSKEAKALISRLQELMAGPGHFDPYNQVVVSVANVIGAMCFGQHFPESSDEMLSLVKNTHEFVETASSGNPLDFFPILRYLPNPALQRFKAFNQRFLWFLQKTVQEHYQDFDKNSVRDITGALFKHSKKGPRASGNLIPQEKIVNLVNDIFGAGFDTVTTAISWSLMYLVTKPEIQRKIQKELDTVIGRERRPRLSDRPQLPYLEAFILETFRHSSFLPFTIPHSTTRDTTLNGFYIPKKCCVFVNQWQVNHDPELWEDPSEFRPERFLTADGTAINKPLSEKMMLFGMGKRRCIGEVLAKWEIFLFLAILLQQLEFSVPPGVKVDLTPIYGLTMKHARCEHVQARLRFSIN
Glucocorticoid receptor (Homo sapiens), sequence (P04150 whole entry, looked up, the tested form may be a part): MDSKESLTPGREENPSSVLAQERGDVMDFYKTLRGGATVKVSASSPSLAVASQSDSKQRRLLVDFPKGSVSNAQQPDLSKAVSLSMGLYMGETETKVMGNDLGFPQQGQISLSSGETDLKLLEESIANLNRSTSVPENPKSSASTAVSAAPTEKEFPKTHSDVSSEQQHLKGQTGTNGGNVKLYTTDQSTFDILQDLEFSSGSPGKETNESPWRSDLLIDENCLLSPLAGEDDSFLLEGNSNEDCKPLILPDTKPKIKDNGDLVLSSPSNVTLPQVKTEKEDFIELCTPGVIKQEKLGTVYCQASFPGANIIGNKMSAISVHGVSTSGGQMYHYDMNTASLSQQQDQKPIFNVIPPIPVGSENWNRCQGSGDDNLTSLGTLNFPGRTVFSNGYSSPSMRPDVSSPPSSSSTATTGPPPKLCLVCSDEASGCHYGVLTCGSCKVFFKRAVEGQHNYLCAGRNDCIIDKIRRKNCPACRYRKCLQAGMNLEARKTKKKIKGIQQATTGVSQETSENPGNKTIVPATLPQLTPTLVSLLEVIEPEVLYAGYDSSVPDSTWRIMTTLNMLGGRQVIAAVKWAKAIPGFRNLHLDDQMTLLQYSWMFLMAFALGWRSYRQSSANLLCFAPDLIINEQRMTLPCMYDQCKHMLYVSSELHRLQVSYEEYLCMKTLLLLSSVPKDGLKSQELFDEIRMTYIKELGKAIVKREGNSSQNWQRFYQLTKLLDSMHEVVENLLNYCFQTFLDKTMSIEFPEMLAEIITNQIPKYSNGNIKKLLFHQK
3',5'-cyclic-AMP phosphodiesterase 4B (Homo sapiens), sequence (Q07343 whole entry, looked up): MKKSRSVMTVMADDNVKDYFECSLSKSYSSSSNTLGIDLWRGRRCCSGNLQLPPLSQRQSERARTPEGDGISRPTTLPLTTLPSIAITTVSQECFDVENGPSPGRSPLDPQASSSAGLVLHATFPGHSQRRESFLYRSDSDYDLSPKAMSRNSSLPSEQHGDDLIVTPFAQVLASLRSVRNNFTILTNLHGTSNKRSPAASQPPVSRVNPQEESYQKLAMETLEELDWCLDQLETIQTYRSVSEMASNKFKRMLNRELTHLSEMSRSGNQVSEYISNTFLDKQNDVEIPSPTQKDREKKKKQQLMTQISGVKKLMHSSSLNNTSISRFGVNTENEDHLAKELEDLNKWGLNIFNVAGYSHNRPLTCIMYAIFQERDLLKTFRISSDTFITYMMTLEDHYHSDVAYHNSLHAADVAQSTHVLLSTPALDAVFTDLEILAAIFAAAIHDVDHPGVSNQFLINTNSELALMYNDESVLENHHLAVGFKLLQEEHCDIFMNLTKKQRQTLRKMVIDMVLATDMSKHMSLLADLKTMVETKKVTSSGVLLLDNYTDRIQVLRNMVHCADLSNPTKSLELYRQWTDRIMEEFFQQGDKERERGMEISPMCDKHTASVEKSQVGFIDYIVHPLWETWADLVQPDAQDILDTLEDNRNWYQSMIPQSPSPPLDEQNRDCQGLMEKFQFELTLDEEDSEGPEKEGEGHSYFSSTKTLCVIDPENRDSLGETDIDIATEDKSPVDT
Lysosomal acid glucosylceramidase (Homo sapiens), sequence (P04062 whole entry, looked up): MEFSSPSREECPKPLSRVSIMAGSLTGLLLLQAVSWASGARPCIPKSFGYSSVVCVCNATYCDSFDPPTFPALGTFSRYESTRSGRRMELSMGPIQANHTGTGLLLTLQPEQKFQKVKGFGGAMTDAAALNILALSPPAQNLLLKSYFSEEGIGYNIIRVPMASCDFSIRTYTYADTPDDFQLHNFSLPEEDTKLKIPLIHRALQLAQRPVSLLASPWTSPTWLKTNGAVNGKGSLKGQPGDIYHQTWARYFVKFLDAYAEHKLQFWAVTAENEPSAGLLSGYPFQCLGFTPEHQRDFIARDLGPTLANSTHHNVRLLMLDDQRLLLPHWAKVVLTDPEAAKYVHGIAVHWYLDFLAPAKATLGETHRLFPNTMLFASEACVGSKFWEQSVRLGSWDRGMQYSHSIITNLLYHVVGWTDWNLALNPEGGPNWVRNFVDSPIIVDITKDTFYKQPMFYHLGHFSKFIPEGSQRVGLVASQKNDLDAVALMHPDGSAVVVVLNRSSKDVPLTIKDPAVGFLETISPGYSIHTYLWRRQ
Cytochrome P450 3A4 (Homo sapiens), sequence (P08684 whole entry, looked up): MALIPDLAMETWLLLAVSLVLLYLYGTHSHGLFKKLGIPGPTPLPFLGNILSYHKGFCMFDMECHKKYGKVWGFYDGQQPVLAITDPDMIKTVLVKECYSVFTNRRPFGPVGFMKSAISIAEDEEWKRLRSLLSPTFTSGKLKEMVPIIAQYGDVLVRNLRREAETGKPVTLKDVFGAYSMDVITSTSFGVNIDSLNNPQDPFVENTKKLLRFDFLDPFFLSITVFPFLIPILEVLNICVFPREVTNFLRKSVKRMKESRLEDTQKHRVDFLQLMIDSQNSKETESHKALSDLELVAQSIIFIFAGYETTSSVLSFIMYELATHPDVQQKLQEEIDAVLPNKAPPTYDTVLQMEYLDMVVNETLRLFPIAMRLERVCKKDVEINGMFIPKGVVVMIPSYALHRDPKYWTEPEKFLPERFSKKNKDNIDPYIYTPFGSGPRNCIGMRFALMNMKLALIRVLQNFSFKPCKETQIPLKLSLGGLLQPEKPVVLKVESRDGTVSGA

O=C(c1cnccn1)N1CCC2(CCN(Cc3cc(C(F)(F)F)cc(C(F)(F)F)c3)CC2)CC1
inactive: Potency [1] > 20 µM

c1cncc(CNc2cc(-c3ccc4c(c3)OCO4)ncn2)c1
inactive: Potency [1] > 20 µM
active: Potency [2] 0.794 µM

CN(CCC(=O)O)C1=Nc2ccc(Cl)cc2C(c2ccccc2)=[N+]([O-])C1
active: Potency [5] 0.0631 µM
inactive: Potency [3] > 11.4 µM | activity change, negative = inhibition [4] -5.9% | activity change, negative = inhibition [6] 13.9% | activity, negative = inhibition [7] 1.77% | Potency [8] > 46 µM | Potency [9] > 9.22 µM | activity change, negative = inhibition [10] 1.43% [at 11.4 µM] | outcome [11]

COc1ccc(-c2nc3cnc(N4CCOCC4)nc3n(CCc3ccccc3)c2=O)cc1
inactive: Potency [1] > 20 µM

CN(C)c1ncc2nc(-c3ccc(Cl)cc3)c(=O)n(C3CC3)c2n1
inactive: Potency [1] > 20 µM

C[C@H](Br)C(=O)N[C@H](CO)C(=O)O
inactive: Potency [3] > 11.4 µM | activity change, negative = inhibition [4] -6.82% | Potency [5] | activity change, negative = inhibition [6] 5.22% | activity, negative = inhibition [7] -2.06% | Potency [8] > 46 µM | Potency [9] > 9.22 µM | activity change, negative = inhibition [10] 0.572% [at 11.4 µM] | outcome [11]

Cc1cc[c]([Sb]2[O][C@H]([C@H](O)[C@H](O)C(=O)O)[C@@H](CO)[O]2)cc1
inactive: Potency [3] > 11.4 µM | activity change, negative = inhibition [4] 0.9% | Potency [5] | activity change, negative = inhibition [6] -5.69% | activity, negative = inhibition [7] 4.3% | Potency [8] > 46 µM | Potency [9] > 9.22 µM | activity change, negative = inhibition [10] 0.865% [at 11.4 µM]

NS(=O)(=O)c1ccc(-c2ccc([As](=O)(O)O)cc2)cc1
inactive: Potency [3] > 11.4 µM | activity change, negative = inhibition [4] 0.512% | Potency [5] | activity change, negative = inhibition [6] 17.3% | activity, negative = inhibition [7] 6.23% | Potency [8] > 46 µM | Potency [9] > 9.22 µM

CN(C)CCCc1cccnc1
inactive: Potency [3] > 11.4 µM | activity change, negative = inhibition [4] 3.48% | activity change, negative = inhibition [5] -10.2% [at 2.29 µM] | activity change, negative = inhibition [6] 16.7% | activity, negative = inhibition [7] -4.3% | Potency [8] > 46 µM | Potency [9] > 9.22 µM | activity change, negative = inhibition [10] 3.96% [at 11.4 µM] | outcome [11]

O=C(O)[C@@H](Br)[C@H](Br)C(=O)O
inactive: Potency [3] > 11.4 µM | activity change, negative = inhibition [4] -8.85% | Potency [5] | activity change, negative = inhibition [6] 12.2% | activity, negative = inhibition [7] 3.93% | Potency [8] > 46 µM | Potency [9] > 9.22 µM | activity change, negative = inhibition [10] -1.13% [at 11.4 µM]
